Each structure is given as a SMILES string. Inconclusive results are not listed. Where a call stands in place of a potency, no number is given. The source made the active and inactive calls. Calls come from the whole dose curve; as a rule, active = well fitted inhibition curve with a large enough effect in the repeat runs; inconclusive = weak or mixed curves; inactive = flat fitted curve, though single readings scatter.

In PubChem BioAssay (Tox21) one finds Potency data, which are given here for 40 compounds.
Potency is the fitted concentration of half-maximal effect.

This test is described as follows: qHTS assay to identify small molecule HDAC inhibitors (AID 1259364). Note: nearly all actives have a fitted effect of over 45% in size. The following applies: HCT-116 HDAC-Glo I/II luminescence, 2 h; series mostly up to 92.4 µM. An excerpt:
U.S. Tox21 Program National Center for Advancing Translational Sciences [NCATS] NIH Chemical Genomics Center [NCGC] U.S. Environmental Protection Agency [EPA] National Institutes of Environmental Health Sciences [NIEHS] National Toxicology Program [NTP] U.S. Food and Drug Administration [FDA] Tox21 Assay Overview: Histone deacetylases (HDACs) are a group of epigenetic enzymes that regulate gene expression by histone deacetylation. HDACs are capable of introducing epigenetic modifications and such aberrations contribute to the onset and progression of several human diseases, thus making HDACs a popular therapeutic target. For identifying endogenous class I/II HDAC inhibitors a homogenous, luminogenic HDAC I/II cell based assay was used to measure the relative activity of class I and II HDACs from cells. Wild type HCT-116 cells were used to screen Tox21 libraries for identifying class I/II HDAC inhibitors.
Tox21 Assay Protocol Summary: HCT-116 cells were dispensed at 1,500 per well in 5uL of culture medium into white solid bottom 1536-well plates (Greiner Bio-One, Monroe, NC) using a Multidrop Combi (Thermo Scientific, Waltham, MA) dispenser. The assay plates were incubated at 37 C and 5% CO2 for an overnight, and then 23nL of compounds dissolved in DMSO and positive control were transferred using a Pintool station (Wako, San Diego, CA). The assay plates were incubated at 37C and 5% CO2 for 2hr. After compound treatment, 4uL of HDAC-Glo reagent (Promega Corporation, Madison, WI) was added to each well of the assay plates using Flying Reagent Dispenser (FRD, Aurora Discovery, San Diego, CA) and incubated the assay plates at room temperature for 30min. The luminescence signal was quantified using a ViewLux plate reader (Perkin Elmer, Shelton, CT).
A general note: In qHTS, concentration-response curves come from the screen itself.
Regarding `C/C=C1\[C@H]2C=C(C)C[C@]1(N)c1ccc(=O)[nH]c1C2`, the Potency result was “inactive”.

For the compound `COc1ccc(C(=O)Nc2ccccc2)cc1[N+](=O)[O-]`, the Potency was 24.5 µM (active).

Turning to `COc1ccc(/C=C/c2cc(OC)cc(=O)o2)cc1`, the Potency is 6.26 µM (active).

In the case of `O=C(O)c1cccc(C(=O)O)c1C(=O)O`, the Potency entry was “inactive”.

`CCCC(=O)OCc1ccccc1`: the Potency result is “inactive”.

Regarding `C/C(=C\C(C)CC(C)CC(C)C)C1CC(=O)OC1=O` (stereo not given), the Potency result is “inactive”.

For the compound `C=CC(=O)OCCCCCCCCCC`, the Potency result is “inactive”.

On to `CC(C)(C)c1ccc(CCC=O)cc1`, for which the Potency entry was “inactive”.

With `CCC(C)CCCC(C)(C)O` (stereo not given), the Potency entry is “inactive”.

With `OCCc1ccncc1`, the Potency entry is “inactive”.

On to `COc1ccc(/C=C/S(=O)(=O)NC(=O)c2ccc(C)cc2Cl)cc1`, for which the Potency result was “inactive”.

`C=CC(C)CCC=C(C)C` (stereo not given): the Potency result is “inactive”.

Regarding `c1ccc(CN(Cc2ccccc2)Cc2ccccc2)cc1`, the Potency entry is “inactive”.

Consider `COC(=O)/C=C/C(C)=C\C=C\C(C)=C\C=C\C=C(C)\C=C\C=C(C)\C=C\C(=O)O`, for which the Potency was 24.3 µM (active).

On to `CC(C)=CCCC(C)C=O` (stereo not given), for which the Potency entry is “inactive”.

Regarding `CC(C)C/C=C(\C=O)c1ccccc1`, the Potency entry is “inactive”.

For the compound `O=C(O)c1ccncc1`, the Potency result is “inactive”.

As for `CC1(C)CC(O)CC(C)(C)N1[O]`, the Potency entry is “inactive”.

For `CC(=O)c1ccc(Cl)c(Cl)c1Cl`, the Potency result is “inactive”.

Take `N#CCCCC(C#N)CCC#N` (stereo not given): the Potency result is “inactive”.

Regarding `SCCOCCOCCS`, the Potency result was “inactive”.

For the compound `CC(O)CN` (stereo not given), the Potency result was “inactive”.

Regarding `CCOCCn1c(N2CCCN(C)CC2)nc2ccccc21`, the Potency result is “inactive”.

Turning to `CC(C)CC(C)(C)C`, the Potency entry is “inactive”.

Take `Clc1ccccc1-c1nc(-c2ccncc2)no1`: the Potency is 2.66 µM (active).

Take `O=[N+]([O-])c1ccc(Cl)cc1Cl`: the Potency entry is “inactive”.

Consider `CC(=O)c1cccnc1`, for which the Potency result is “inactive”.

Turning to `CS(C)=O`, the Potency entry was “inactive”.

Regarding `CC(C)CCCCCOC(=O)CS`, the Potency entry is “inactive”.

In the case of `O=c1c2ccccc2oc2ccccc12`, the Potency is 17.2 µM (active).

With `O=C(Cl)c1ccc(F)c(Cl)c1`, the Potency result was “inactive”.

On to `CCc1c(C)[nH]c2c1C(=O)C(CN1CCOCC1)CC2` (stereo not given), for which the Potency result is “inactive”.

On to `CCc1ccc2c(c1)C(=O)c1ccccc1C2=O`, for which the Potency was 0.77 µM (active).

As to `COc1ccc(/C(C)=C/C(=O)O)c(OC)c1`, the Potency result was “inactive”.

For the compound `CCCCCCOC(=O)c1ccccc1`, the Potency entry is “inactive”.

For `CCC[Si](OC)(OC)OC`, the Potency result is “inactive”.

Take `COC(=O)Cc1cccc2ccccc12`: the Potency entry is “inactive”.

Turning to `CCC(CC)C(=O)O`, the Potency result is “inactive”.

Consider `Cc1cc(C)n(CO)n1`, for which the Potency entry was “inactive”.

As to `C[C@H](N)C(=O)N[C@@H](C)C(=O)NC1[C@H]2CN(c3nc4c(cc3F)c(=O)c(C(=O)O)cn4-c3ccc(F)cc3F)C[C@@H]12` (stereo not given in full), the Potency entry was “inactive”.
